CYP2C9 act: human CYP2C9 activators, primary screen, biochemical, luminescence | recombinant CYP2C9, luciferin-H conversion; hits give high values; factor 1 = untreated enzyme, 0 = blocked | hit rate 1.4% among 96,000 | activation factor at 5 µM | AID 1024, 2008;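 active means activation factor of 2 or more for CYP2C9 at a 5 µM dose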;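 further: 0 = sulfaphenazole-blocked wells and 1 = vehicle-only wells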
Target sequence (P11712 whole entry, looked up): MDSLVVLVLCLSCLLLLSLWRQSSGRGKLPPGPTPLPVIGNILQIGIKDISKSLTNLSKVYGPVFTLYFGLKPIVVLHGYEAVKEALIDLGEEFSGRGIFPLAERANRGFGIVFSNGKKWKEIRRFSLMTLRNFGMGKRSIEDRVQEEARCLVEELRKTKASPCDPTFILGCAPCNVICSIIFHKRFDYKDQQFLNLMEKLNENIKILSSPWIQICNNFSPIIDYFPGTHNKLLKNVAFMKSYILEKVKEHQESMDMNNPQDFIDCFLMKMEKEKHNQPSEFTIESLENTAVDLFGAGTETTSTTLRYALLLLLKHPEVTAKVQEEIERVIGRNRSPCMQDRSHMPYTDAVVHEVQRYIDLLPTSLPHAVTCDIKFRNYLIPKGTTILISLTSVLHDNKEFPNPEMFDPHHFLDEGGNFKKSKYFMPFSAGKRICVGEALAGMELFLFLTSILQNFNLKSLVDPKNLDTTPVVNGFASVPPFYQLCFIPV
CYP2C19 activ: human CYP2C19 activators, primary screen, biochemical, luminescence | activation factor at 5 µM | Cytochrome P450 2C19 (Homo sapiens), P33261 | 96,000 tested, under 10 active | recombinant CYP2C19, luciferin-H EGE luminescence; hits give high values; 0 = fully inhibited enzyme, 1 = untreated enzyme;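 active means activation factor of at least 2 at 5 µM in the primary screen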;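 further: 0 = wells with 2.5 mM tranylcypromine and 1 = vehicle-only wells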
CD11b adhes enh: enhancers of CD11b/CD18 adhesion to fibrinogen, primary screen, K562 cells, luminescence; ATPlite luminescence; activation, % at 10 µM; hit rate 0.07% among 93,000; AID 1499, 2009;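 active means 10 µM primary screen giving 50% or more activity, confirmed by 40% or more on retest at that dose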
CYP2C19 inhib: blockers of cytochrome P450 2C19 activity – biochemical, luminescence, ADME assay, primary screen; CYP2C19 Supersomes, luciferin-H EGE luminescence, 30 min; P33261; inhibition, % at 5 µM; hit rate 21% among 96,000;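 active means CYP2C19 inhibition above a set limit at 5 µM in the primary screen, cut at about 50% in these data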;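 further: plate controls were negative control wells for no effect and 2.5 mM tranylcypromine positive control for full effect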
CD11b adhes inh: inhibitors of CD11b/CD18 adhesion to fibrinogen, primary screen, K562 cells, luminescence | ATPlite luminescence; Mn2+ added to activate the integrin | Integrin beta-2 (Homo sapiens) + Integrin alpha-M (Homo sapiens), P05107+P11215 | inhibition, % at 10 µM | hit rate 0.54% among 93,000 | AID 1497, 2009;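 active means primary inhibition of 50% or more at 10 µM, then 40% or more on retest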
CYP2C9 inh: blockers of cytochrome P450 2C9 activity – biochemical, luminescence, ADME assay, primary screen | P11712 | CYP2C9 Supersomes, luciferin-H conversion | inhibition, % at 5 µM | hit rate 20% among 96,000 | AID 777, 2007;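 active means blocking of liver enzyme CYP2C9 beyond about 50% at 5 µM, limit read from the data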
Active calls of the source: *. An excerpt weighted towards active compounds, which were near 28% of everything screened.

How did COc1ccccc1NC(=O)Cc1noc(CSc2nnc(C)s2)n1 do in these assays?
CYP2C9 act: 0.8; CYP2C19 activ: 0.7; CD11b adhes enh: 4; CYP2C19 inhib: 34; CD11b adhes inh: 14; CYP2C9 inh: 16

How did CCC(c1nnc(SCC(=O)NCCc2ccc(Cl)cc2Cl)o1)N(C)C (stereo unspecified) do in these assays?
CYP2C9 act: 0.4; CYP2C19 activ: 0.2; CD11b adhes enh: -2; CYP2C19 inhib: 79*; CD11b adhes inh: 11; CYP2C9 inh: 58*

Results for O=C(CN1CCC(Cc2ccccc2)CC1)NC(=O)NCc1ccco1 ?
CYP2C9 act: 1; CYP2C19 activ: 0.4; CD11b adhes enh: -2; CYP2C19 inhib: 58*; CD11b adhes inh: 1; CYP2C9 inh: 0

Results for CCCN1C/C(=C/c2ccc3c(c2)OCO3)C(=O)/C(=C/c2ccc3c(c2)OCO3)C1 ?
CD11b adhes enh: 1; CD11b adhes inh: 17

What do the screens show for `O=C(CNS(=O)(=O)c1cccc2nsnc12)NCc1ccc(Cl)cc1`?
CYP2C9 act: 0.5; CYP2C19 activ: 0.5; CD11b adhes enh: -7; CYP2C19 inhib: 50*; CD11b adhes inh: -10; CYP2C9 inh: 52*

How did COc1cc(CCC(=O)OCc2nnc(-c3ccccc3)o2)cc(OC)c1OC do in these assays?
CYP2C9 act: 0.2; CYP2C19 activ: 0.4; CD11b adhes enh: -2; CYP2C19 inhib: 64*; CD11b adhes inh: -10; CYP2C9 inh: 82*

Results for Cc1ccnc(NC2(C(F)(F)F)N=C(c3ccccc3)NC2=O)c1 (stereo unspecified) ?
CYP2C9 act: 1; CYP2C19 activ: 0.9; CYP2C19 inhib: 10; CYP2C9 inh: -2

What do the screens show for `O=C(Nc1cccc(NC(=O)c2ccco2)c1)c1ccc2c(c1)OCO2`?
CYP2C9 act: 0.7; CYP2C19 activ: 0.5; CD11b adhes enh: -7; CYP2C19 inhib: 50*; CD11b adhes inh: -2; CYP2C9 inh: 30

Results for COc1ccc(Cl)cc1N1C(=O)C2CCCN2C1c1cccc(F)c1 (stereo unspecified) ?
CYP2C9 act: 1.4; CYP2C19 activ: 0.5; CD11b adhes enh: -4; CYP2C19 inhib: 54*; CD11b adhes inh: -4; CYP2C9 inh: -37

Results for Cc1nn(Cc2cccc(F)c2)c(C)c1NC(=O)c1ccc(COc2ccccc2Cl)cc1 ?
CYP2C9 act: 0.3; CYP2C19 activ: 0.5; CD11b adhes enh: 1; CYP2C19 inhib: 46; CD11b adhes inh: 0; CYP2C9 inh: 65*

Results for Cc1ccccc1C(=O)NC1CCN(C(=O)N(c2ccccc2)c2ccccc2)CC1 ?
CYP2C9 act: 0.4; CYP2C19 activ: 0.9; CYP2C19 inhib: 13; CYP2C9 inh: 58*

How did COc1ccc(-c2[nH]c(-c3ccccc3)nc2SCC(=O)NCc2ccco2)cc1OC do in these assays?
CYP2C9 act: 0.9; CYP2C19 activ: 0.8; CD11b adhes enh: 3; CYP2C19 inhib: 16; CD11b adhes inh: -10; CYP2C9 inh: 10

What do the screens show for `COC(=O)c1ccc(S(=O)(=O)c2ccccc2)c(N)c1`?
CYP2C9 act: 0.3; CYP2C19 activ: 0.1; CD11b adhes enh: -3; CYP2C19 inhib: 94*; CD11b adhes inh: -6; CYP2C9 inh: 70*

What do the screens show for `CCN(CC)C(=O)CN(C)S(=O)(=O)c1cccc2nsnc12`?
CYP2C9 act: 1.1; CYP2C19 activ: 1.1; CD11b adhes enh: 0; CYP2C19 inhib: -8; CD11b adhes inh: 6; CYP2C9 inh: -11

How did O=C(O)C1CCCCN1S(=O)(=O)c1ccc2ccccc2c1 (stereo unspecified) do in these assays?
CYP2C9 act: 0.9; CYP2C19 activ: 1; CD11b adhes enh: -2; CYP2C19 inhib: -2; CD11b adhes inh: 2; CYP2C9 inh: 12

Results for C=CCn1c(SCC(=O)c2ccc(OC)cc2)nnc1C(C)NC(=O)c1cccs1 (stereo unspecified) ?
CYP2C9 act: 1; CYP2C19 activ: 1; CD11b adhes enh: 4; CYP2C19 inhib: -2; CD11b adhes inh: -11; CYP2C9 inh: 5

What do the screens show for `COCC(C)n1c(C)cc(C(=O)CSc2nnc(Nc3ccccc3F)s2)c1C` (stereo unspecified)?
CYP2C9 act: 0.6; CYP2C19 activ: 0.3; CD11b adhes enh: 5; CYP2C19 inhib: 70*; CD11b adhes inh: 4; CYP2C9 inh: 44

Results for CC1(C)NC(=O)N(CC(O)COc2ccccc2C(=O)N2CCCCC2)C1=O (stereo unspecified) ?
CYP2C9 act: 0.8; CYP2C19 activ: 0.9; CD11b adhes enh: 0; CYP2C19 inhib: 14; CD11b adhes inh: -14; CYP2C9 inh: 17

How did O=C(COc1ccccc1Cl)Nc1cc(Cl)ccc1Oc1ccccc1 do in these assays?
CYP2C9 act: 0.9; CYP2C19 activ: 1; CD11b adhes enh: 7; CYP2C19 inhib: -2; CD11b adhes inh: -5; CYP2C9 inh: 11

How did c1ccc(-c2noc(-c3cccc4ccccc34)n2)nc1 do in these assays?
CYP2C9 act: 1; CYP2C19 activ: 0.4; CD11b adhes enh: -2; CYP2C19 inhib: 64*; CD11b adhes inh: 15; CYP2C9 inh: 1

How did C/C(=N\Nc1ccc([N+](=O)[O-])cc1[N+](=O)[O-])c1ccc(-n2nncc2C(C)(C)C)cc1 do in these assays?
CD11b adhes enh: 42; CD11b adhes inh: 0

Results for CC(=O)NCCOc1cccc2cccnc12 ?
CYP2C9 act: 1.1; CYP2C19 activ: 1.1; CD11b adhes enh: 5; CYP2C19 inhib: -5; CD11b adhes inh: 5; CYP2C9 inh: -9

What do the screens show for `O=C(Nc1ccc(Oc2cccnc2)cc1)c1ccccc1F`?
CYP2C9 act: 0; CYP2C19 activ: 0.1; CYP2C19 inhib: 93*; CYP2C9 inh: 97*

How did Cc1cccc2cc(CN(C(=O)c3cnccn3)C3CCCCC3)c(Cl)nc12 do in these assays?
CYP2C9 act: 0.7; CYP2C19 activ: 0.7; CD11b adhes enh: 3; CYP2C19 inhib: 34; CD11b adhes inh: 6; CYP2C9 inh: 34
